KCNQ2 block = inhibitors of rat KCNQ2 potassium channel; O88943; CHO-K1 KCNQ2, FluxOR thallium flux, 20 min; active compounds read low; B-score at 10 µM; 310,000 compounds, 1.1% hits; AID 2156;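 active means fluorescence ratio B-score at most minus 3 library SDs, with starting brightness B-score within 2 library SDs, cut at about -5.5 in these data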
Target sequence (O88943 whole entry, looked up): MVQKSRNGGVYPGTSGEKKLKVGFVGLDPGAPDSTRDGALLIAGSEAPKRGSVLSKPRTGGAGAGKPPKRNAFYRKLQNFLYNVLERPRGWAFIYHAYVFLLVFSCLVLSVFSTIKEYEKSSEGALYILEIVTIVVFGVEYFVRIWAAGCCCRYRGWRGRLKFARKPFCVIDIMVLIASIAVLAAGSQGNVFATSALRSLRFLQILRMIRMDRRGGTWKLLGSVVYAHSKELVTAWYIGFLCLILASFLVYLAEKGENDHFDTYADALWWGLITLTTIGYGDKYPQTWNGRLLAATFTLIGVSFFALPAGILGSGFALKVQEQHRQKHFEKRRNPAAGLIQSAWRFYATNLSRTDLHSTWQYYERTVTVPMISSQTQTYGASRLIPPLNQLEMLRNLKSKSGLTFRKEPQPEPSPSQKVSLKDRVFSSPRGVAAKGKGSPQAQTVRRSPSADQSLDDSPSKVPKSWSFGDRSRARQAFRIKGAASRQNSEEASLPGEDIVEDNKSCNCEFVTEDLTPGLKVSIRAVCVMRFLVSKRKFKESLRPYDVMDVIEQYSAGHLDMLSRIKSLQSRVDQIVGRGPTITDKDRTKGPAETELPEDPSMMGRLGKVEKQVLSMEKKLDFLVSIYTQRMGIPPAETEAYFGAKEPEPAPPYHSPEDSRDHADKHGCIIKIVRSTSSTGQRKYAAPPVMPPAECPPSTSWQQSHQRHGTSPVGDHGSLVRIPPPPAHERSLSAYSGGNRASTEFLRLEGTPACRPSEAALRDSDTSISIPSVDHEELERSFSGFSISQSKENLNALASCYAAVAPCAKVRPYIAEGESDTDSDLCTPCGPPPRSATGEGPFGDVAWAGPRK
KCNQ2 pot = enhances the rat KCNQ2 potassium channel; B-score at 10 µM; 310,000 compounds, 0.54% hits; O88943; CHO-K1 KCNQ2, FluxOR thallium flux fluorescence; active compounds read high;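 active means fluorescence ratio B-score at least 3 SD of library B-scores, with initial fluorescence B-score within 3 of them, cut at about 5.3 in these data; same plate scores as AID 2156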;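 further: B-score of peak minus minimum over baseline fluorescence ratio after K+ and Tl+ stimulus; positive B-score means potentiation of KCNQ2 with more thallium influx and brighter signal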
* hit, by the source's call; i = inactive; . = not tested or not shown. A selection: hits, their analogues and other compounds. The true share with any hit is near 1.6%.

SMILES | KCNQ2 block | KCNQ2 pot
COc1cccc(C(=O)NCCS(=O)(=O)NCc2ccco2)c1 | i | .
CC1CCCC(NC(=O)CCNC(=O)c2ccc([N+](=O)[O-])cc2)C1C (stereo not drawn) | i | .
CN(CCCN1c2ccccc2CCc2ccccc21)CC(=O)c1ccc(Cl)cc1 | i | .
CCOC(=O)c1c(CSc2ccccc2)n(C)c2cc(Br)c(O)c(CN(C)C)c12 | i | .
CCN1/C(=C/c2ccc3ccccc3[n+]2CC)C=Cc2ccccc21 | -14.6* | -14.6
NC(=O)c1ccc(NC(=O)COC(=O)C2(c3ccccc3F)CCCC2)cc1 | i | 1.85
O=c1cc(CN2CCN(S(=O)(=O)c3ccc4c(c3)OCCO4)CC2)c2ccc(O)cc2o1 | -5.59* | -5.59
COc1cccc(CNc2ccc(C)c(Cl)c2)c1 | i | 0.05
O/N=C/c1cc(Br)cc(Br)c1OCc1ccccc1 | -5.58* | -5.58
CCOc1ccc(OCCC(=O)OCC(=O)Nc2ccc(N3CCOCC3)cc2)cc1 | i | 0.66
Cc1cc(C)c(C(=O)NC2CCCc3c2cnn3-c2cccc(C)c2C)o1 (stereo not drawn) | -6.62* | -6.62
Cc1cc(N/N=C/c2ccc(O)cc2)c2cccc(C)c2n1 | i | 1.1
COc1ccccc1-c1ccc(SCc2cccc(C)c2)nn1 | -6.22* | -6.22
Cc1ccc(/C=N/NC(=O)c2ccccc2OCc2cccc(Br)c2)o1 | i | .
COC(=O)[C@H](C)NC(=O)NC1CCCc2ccccc21 (stereo partly drawn) | -6.47* | -6.47
CCN(c1cccc(C)c1)S(=O)(=O)c1ccc(-c2cc(C)no2)s1 | i | .
CCOC(=O)c1ccccc1NC(=O)N1CCn2c(C)ccc2C1CC (stereo not drawn) | -6.2* | -6.2
COC(=O)c1nn(C23CC4CC(CC(C4)C2)C3)c2c1C(=O)N(c1ccc(Br)cc1)C2=O | -6.45* | -6.45
CCOc1ccccc1CNc1nnnn1C | i | 0.52
O=C(Cn1nc2n(c1=O)-c1ccccc1SC2)N/N=C/c1ccncc1 | i | .
O=C(c1cccnc1)N1N=C(C2CC2)CC1(O)C(F)(F)F (stereo not drawn) | i | 1.57
Cc1ccc(OCCn2cnc3c2c(=O)n(C)c(=O)n3C)cc1 | i | 2.36
CC(C)Oc1cc(C(=O)NC2CCCCC2)c2ccccc2n1 | -6.03* | -6.03
Cc1ccc(-c2cc(-c3ccc(Cl)cc3)c(C#N)c(N)n2)o1 | -6.79* | -6.79
CCCCN1C(=O)/C(=C2/Sc3ccccc3N2C)S/C1=N\c1ncn[nH]1 | i | 1.65
SMILES | KCNQ2 block | KCNQ2 pot
Cc1ccc2c(Cl)cc(Cl)c(OCC(=O)NC(C)(C)C)c2n1 | -7.05* | -7.05
O=C(NCC1CC1)[C@]1(C(F)(F)F)C[C@H](CCC2CCCCC2)CCCO1 | i | .
COCn1c(-c2ccc(OC)c(OC)c2)nc2ccccc21 | i | .
N#C/C(=C/c1ccc(N2CCCCCC2)o1)c1ccc(F)cc1 | -7.01* | -7.01
COc1ccc(Cl)cc1C(=O)Nc1ccccc1N1CCN(C)CC1 | i | .
CCOc1ccc(S(=O)(=O)NN2Cc3ccccc3C2=N)cc1 | i | 0.35
O=C(NNC(=O)c1cccc2ccccc12)c1ccc2c(c1)OCO2 | i | .
CCCn1c(=O)c(C(=O)NCCc2ccc(Cl)cc2)c(O)c2ccccc21 | -5.56* | -5.56
CCOC(=O)c1sc2nc(Cc3ccc(Cl)cc3)[nH]c(=S)c2c1C | i | 1.54
O=c1nc(SCc2c(F)cccc2Cl)nc(-c2ccccc2)[nH]1 | i | .
CCC(=O)n1nc(NCc2ccccc2OC)nc1NCc1ccccc1OC | -7.34* | -7.34
O=C(CCOc1ccccc1)Nc1ccnn1C1CCN(C(=O)CCC(F)(F)F)CC1 | i | .
COCCSc1ccccc1C(=O)Nc1nnc(COC)s1 | i | .
C=CCn1c(SCC(=O)N2CCOCC2)nnc1C(C)NC(=O)c1ccccc1 (stereo not drawn) | i | .
CCN(CC)C(=O)C1CCN(C(=O)c2oc3ccc(C)cc3c2C)CC1 | i | .
Cc1ccc(-c2csc(NC(=O)c3cc([N+](=O)[O-])ccc3N3CCOCC3)n2)cc1 | i | .
COc1ccc(C(=O)N2CCN(CCCc3ccccc3)CC2)cc1OC | i | .
Cn1c(CNC(=O)C2CCC(=O)N(CCc3cccc(F)c3)C2)nc2ccccc21 (stereo not drawn) | i | 1.38
CC(C)(C)OC(=O)N1CCCC1C(=O)NCCc1ccccc1 (stereo not drawn) | i | 0.63
c1ccc(-c2nc3ccccc3[nH]2)nc1 | i | .
CSc1ccccc1NC(=O)CN(C)C(=O)C1CCN(C(=O)Nc2ccccc2)CC1 | i | 0.93
Cc1cc(C)c(NC(=O)CSc2nc3c(c(=O)n2C)SC(C)C3)c(C)c1 (stereo not drawn) | i | .
O=C(CSCc1ccccc1)Nc1ccccc1C(=O)Nc1ccc(C(=O)O)cc1 | i | 0.06
N#Cc1nc(COc2ccc(Cl)cc2Cl)oc1N1CCN(c2ccccc2)CC1 | -7.71* | -7.71
O=C(c1ccc(Cl)c(S(=O)(=O)NCc2ccccc2)c1)N1CCN(c2ccccn2)CC1 | -5.77* | -5.77
SMILES | KCNQ2 block | KCNQ2 pot
CCOC(=O)CN(C)Cc1cn(C)nc1-c1ccc(Oc2ccccc2)cc1 | i | .
COc1ccc(CCNC(=O)CCS(=O)(=O)c2ccc3c(c2)oc(=O)n3C)cc1OC | i | 0.61
CC(=O)C(C(C)=O)c1c(Cl)c(O)c(O)c2c(C(=O)c3ccccc3)coc12 | -7.28* | -7.28
O=C(c1ccco1)[C@@H]1[C@@H]2C(=O)N(c3ccccc3)C(=O)[C@@H]2C2c3ccccc3C=CN21 (stereo partly drawn) | i | .
CC(C(=O)N1CCN=C1c1ccccc1)N1C(=O)c2ccccc2C1=O (stereo not drawn) | i | .
COc1ccc(Cl)cc1NC(=O)NCC1CCN(Cc2cc(C)ccc2C)CC1 | i | .
C/C=C(/C)C(=O)OC1c2c(ccc3ccc(=O)oc23)OC(C)(C)C1OC(=O)/C(C)=C\C (stereo not drawn) | -9.9* | -9.9
COc1ccc(NC(=S)NCc2ccccc2)c(OC)c1 | i | 0.32
CCOc1ccccc1NC(=S)NNS(=O)(=O)c1c(C)cc(C)cc1C | i | .
CCN(CC)C(=O)c1sc2nc(-c3cccs3)cc(-c3ccc(Cl)cc3)c2c1N | -6.86* | -6.86
Fc1ccc(CSc2nnc(-c3ccncc3)o2)cc1 | i | 1.53
C[C@@H](C(O)c1ccccc1)N(C)C(=O)CCc1ccccc1 (stereo partly drawn) | i | .
CC1(C)Cc2cccc(C(=O)Nc3ccc(F)cc3F)c2O1 | i | .
CN(Cc1ccccc1)c1nc(N)c([N+](=O)[O-])c(Nc2cccc(F)c2)n1 | i | .
Cc1ccc(C(C)C)cc1S(=O)(=O)Nc1cccnc1 | i | 0.86
O=C(NCCc1c[nH]c2ccccc12)c1cc2sccc2n1Cc1ccccc1 | -6.52* | -6.52
CC1=NN(C(N)=S)C(=O)C1N=Nc1ccccc1Cl (stereo not drawn) | i | .
COc1ccc(C2CC(=O)c3cnc(Nc4cc(C)cc(C)c4)nc3C2)cc1 (stereo not drawn) | -5.92* | -5.92
CN(Cc1ccccc1)C(=O)c1ccco1 | i | 0.04
Cc1ccc(C)c(C2NC(=O)c3ccccc3N2)c1 (stereo not drawn) | -5.57* | -5.57
O=C(COC(=O)C1(c2ccccc2F)CCCC1)NCc1ccc2c(c1)OCO2 | -7.08* | -7.08
CCOc1ccccc1OCCCC(=O)N(CC)CC(=O)Nc1c(F)cccc1F | i | 1.54

High-throughput results (PubChem BioAssay)
